Data reported in PubChem BioAssay.
Activity calls are given as the source filed them.

molecular target: E3 ubiquitin-protein ligase XIAP (Homo sapiens) (UniProt P98170); test: small molecules binding XIAP protein – biophysical, small-molecule microarray, fluorescence 635 nm, primary screen (AID 1181); conditions: higher = more signal;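 note: score merges 667 nm emission and signal to noise over triplicate slides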
Sequence (P98170 whole entry, looked up): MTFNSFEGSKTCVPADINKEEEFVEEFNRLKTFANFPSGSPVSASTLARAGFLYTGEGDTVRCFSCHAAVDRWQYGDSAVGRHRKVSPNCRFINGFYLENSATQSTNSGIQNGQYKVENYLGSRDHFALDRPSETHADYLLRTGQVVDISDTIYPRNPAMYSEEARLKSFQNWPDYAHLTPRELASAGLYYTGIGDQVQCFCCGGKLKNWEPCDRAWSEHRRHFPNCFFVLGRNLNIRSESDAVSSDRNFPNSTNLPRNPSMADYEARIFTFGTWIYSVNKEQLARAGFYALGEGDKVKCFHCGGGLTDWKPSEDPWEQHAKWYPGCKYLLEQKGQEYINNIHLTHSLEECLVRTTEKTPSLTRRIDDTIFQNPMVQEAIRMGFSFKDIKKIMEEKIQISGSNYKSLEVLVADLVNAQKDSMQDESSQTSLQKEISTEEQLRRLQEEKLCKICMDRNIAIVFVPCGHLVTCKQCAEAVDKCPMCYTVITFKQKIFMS

SMILES | composite z-score
CCOC(=O)C1=C(C(=O)OCC)N(S(=O)(=O)CC[Si](C)(C)C)[C@H](c2ccccc2)CC1 | -0.127
C=CCC(OC(C)=O)[C@@H]1[C@@H](N(Cc2cc3ccccc3o2)C(=O)c2ccc(-c3ccccc3)cc2)c2cc(OCCCO)ccc2N1C(=O)c1ccc2ccccc2n1 (stereo not given in full) | -0.0818
O=C1O[C@@H](c2ccccc2)[C@@H](c2ccccc2)N2[C@@H](c3ccc(O)cc3)[C@]3(C(=O)Nc4ccc(C#CC5=CCCCC5)cc43)[C@@H](C(=O)N3CCCCCCC3)[C@H]12 | 0.691
COCCOC(=O)N1C(=O)[C@@]2(c3cc(C#CCC(C(=O)OC)C(=O)OC)ccc31)[C@H](C(=O)N1CCc3cc(OC)c(OC)cc3C1)[C@H]1C(=O)O[C@H](c3ccccc3)[C@H](c3ccccc3)N1[C@@H]2c1ccc(O)cc1 | -0.0034
C=C(/C(=C/C[C@H](OC(=O)c1ccncc1)c1ccccc1OCCO)c1cc(C(=O)OC)ccc1OC)C(C)C | -0.0478
NCCCC[C@@H]1NC(=O)[C@H]2C[C@@H](C(=O)O)[C@@H](c3cccc(OCCO)c3)N2C1=O | 0.201
CCCCN1CC=CC23O[C@@H]4/C=C\CCC(C)OC(=O)C4[C@H]2C(=O)N(C(C)CO)[C@@H]3C1=O (stereo not given in full) | 0.0785
CC(=O)c1ccc(C(O)C2C=CC3C(=O)NC(=O)C3N2Nc2ccc(Cl)cc2Cl)cc1 (stereo not given) | -0.0421
C[N+](C)(C)CCCC[C@@H]1NC(=O)[C@H]2C[C@@H](C(=O)NCCCCCNC(=O)CS)[C@@H](c3ccc(O)cc3)N2C1=O | -0.216
CN(C)CCCCNC(=O)[C@H]1C[C@H]2C(=O)N[C@@H](Cc3ccccc3)C(=O)N2[C@H]1c1cccc(OCCO)c1 | 0.0512
NC(=O)NCC#Cc1ccc2c(c1)[C@]1(C(=O)N2)[C@H](C(=O)Nc2nc3ccccc3s2)[C@H]2C(=O)O[C@H](c3ccccc3)[C@H](c3ccccc3)N2[C@@H]1c1ccc(OCCO)cc1 | 0.013
CC(C)CNC(=O)[C@@H]1c2ccccc2C(=O)N(Cc2ccccc2Cl)[C@H]1c1ccc(CO)cc1 | 0.199
C=CCNC(=O)[C@H]1[C@@H]2C(=O)O[C@@H](c3ccccc3)[C@@H](c3ccccc3)N2[C@@H](c2ccc(O)cc2)[C@]12C(=O)Nc1ccc(C#CC3=CCCCC3)cc12 | -0.124
CN(C)C(=O)[C@]1(Cc2ccccc2CN=[N+]=[N-])N=C(c2ccc(OCCCO)cc2)O[C@@H]1c1ccccc1N=[N+]=[N-] | 0.181
COCCn1c(C(=O)N2CCCC2)cc2c1C[C@H]1CN(C(=O)c3ccccc3)[C@@](Cc3ccccc3)(C(=O)OC)[C@@H]21 | 0.369
CCCC[C@@H](O)C1=C(COC)Cn2c(=O)n(-c3ccccc3)c(=O)n2[C@H]1CO | -0.189
CN(C)C(=O)[C@]1(Cc2ccccc2)N=C(c2ccc(OCCCO)cc2)O[C@@H]1c1ccccc1 | 0.125
COc1ccc([Si](C)(C)[C@H]2[C@H](CCO)O[C@@]3(C(=O)N(Cc4ccc(N5CCOC5=O)cc4)c4ccccc43)[C@@H]2C)cc1 | -0.0206
C=CCC(OC(C)=O)[C@@H]1[C@@H](N(Cc2cccc3ccccc23)C(=O)c2ccc(-c3ccccc3)cc2)c2cc(OCCCO)ccc2N1C(=O)c1ccc2ccccc2n1 (stereo not given in full) | -0.0102
C=CC[C@@]1(C(=O)O)N=C(c2ccc(OCCCO)cc2)O[C@@H]1c1ccccc1CN=[N+]=[N-] | 0.565
COC(=O)c1c(CC[C@@H](CO)NC(=O)N[C@@H](Cc2ccccc2)Cn2cc(-c3cncn3C)nn2)oc(C(C)=O)c1C(=O)OC | 0.14
COC(=O)Cn1c(C(=O)N(C)C)cc2c1C[C@H]1CN(C(=O)c3ccccc3)[C@@](Cc3ccc(OC)cc3)(C(=O)OC)[C@@H]21 | -0.158
CCCC=C(CCC)[C@@H](NS(=O)(=O)c1ccc(Cl)cc1)c1ccccc1 | 0.102
COc1ccc(CCNC(=O)[C@@H]2c3ccccc3C(=O)N(CC34CC5CC(CC(C5)C3)C4)[C@H]2c2ccc(CO)cc2)cc1 | 0.399
NC(=O)N1C(=O)C2C(C1=O)C1C=C(CCCO)C2C(c2ccc(CN3CCCC3)cc2)N1Cc1cccc(OC(F)(F)F)c1 (stereo not given) | 0.101
COc1ccc([Si](C)(C)[C@H]2[C@H](CCn3cc([C@H](O)c4ccccc4)nn3)O[C@@]3(C(=O)N(c4ccccc4)c4ccccc43)[C@@H]2C)cc1 | -0.316
CCCC=C(CCC)[C@@H](NC(=O)c1ccccc1)c1ccc(C(=O)OC)cc1 | 0.209

test system: XIP peptide (Xip251-270) binding; test: XIP fragment 251-270 binding compounds – biochemical, small-molecule microarray, fluorescence 635/667 nm, 0.1 µg/mL protein, primary screen (AID 1182); conditions: fluorescent protein binding, 635 nm, higher = more signal, called active from +8 up or from −8 down

SMILES | composite z-score
COC(=O)[C@@]1(Cc2ccc(F)cc2)[C@H]2c3cc(C(=O)N(C)C)n(CCN4CCOCC4)c3C[C@H]2CN1C(=O)c1ccccc1 | 0.673 (inactive)
C[N+](C)(C)CCCCCCNC(=O)[C@@H]1C[C@@H]2C(=O)N[C@@H](Cc3ccccc3)C(=O)N2[C@@H]1c1ccc(O)cc1 | 1.13 (inactive)
CO[C@H]1O[C@H](CO)[C@@H](OC(=O)Nc2ccc(C(F)(F)F)cc2)[C@H](OC(=O)Nc2ccccc2-c2ccccc2)[C@@H]1OC(=O)Nc1ccccc1-c1ccccc1 | 1.39 (inactive)
C=C(CCCC)/C(=C/C[C@H](OC(C)=O)c1cccc(OCCO)c1)c1cc(C(=O)OC)ccc1OC | 0.0894 (inactive)
COc1ccc([Si](C)(C)[C@H]2[C@H](CCn3cc([C@H](O)c4ccccc4)nn3)O[C@@]3(C(=O)N(C)c4c(Br)cc(C)cc43)[C@@H]2C)cc1 | 0.424 (inactive)
COCCOC(=O)N1C(=O)[C@@]2(c3cc(C#CC4(O)CCCCCC4)ccc31)[C@H](C(=O)N1CCc3cc(OC)c(OC)cc3C1)[C@H]1C(=O)O[C@H](c3ccccc3)[C@H](c3ccccc3)N1[C@@H]2c1ccc(O)cc1 | 0.424 (inactive)
C=CCOC(=O)[C@H]1[C@@H]2C(=O)O[C@@H](c3ccccc3)[C@@H](c3ccccc3)N2[C@@H](c2ccc(OCCOC(=O)[C@H]3C[C@H]4C(=O)NCC(=O)N4[C@H]3c3ccc(O)cc3)cc2)[C@]12C(=O)Nc1ccc(I)cc12 | -0.256 (inactive)
COCCOC(=O)N1C(=O)[C@@]2(c3cc(C#CC4=CCCCC4)ccc31)[C@H](c1ccc(OCCO)cc1)N1[C@H](c3ccccc3)[C@H](c3ccccc3)OC(=O)[C@H]1[C@@H]2C(=O)N1CCCCCCC1 | 1.32 (inactive)
CCOC(=O)C1=C(C(=O)OCC)N(S(=O)(=O)CC[Si](C)(C)C)[C@H](c2ccccc2)CC1 | -0.177 (inactive)
C=CCC(OC(C)=O)[C@@H]1[C@@H](N(Cc2cc3ccccc3o2)C(=O)c2ccc(-c3ccccc3)cc2)c2cc(OCCCO)ccc2N1C(=O)c1ccc2ccccc2n1 (stereo not given in full) | -0.341 (inactive)
O=C1O[C@@H](c2ccccc2)[C@@H](c2ccccc2)N2[C@@H](c3ccc(O)cc3)[C@]3(C(=O)Nc4ccc(C#CC5=CCCCC5)cc43)[C@@H](C(=O)N3CCCCCCC3)[C@H]12 | 1.52 (inactive)
COCCOC(=O)N1C(=O)[C@@]2(c3cc(C#CCC(C(=O)OC)C(=O)OC)ccc31)[C@H](C(=O)N1CCc3cc(OC)c(OC)cc3C1)[C@H]1C(=O)O[C@H](c3ccccc3)[C@H](c3ccccc3)N1[C@@H]2c1ccc(O)cc1 | 0.596 (inactive)
C=C(/C(=C/C[C@H](OC(=O)c1ccncc1)c1ccccc1OCCO)c1cc(C(=O)OC)ccc1OC)C(C)C | -0.0121 (inactive)
NCCCC[C@@H]1NC(=O)[C@H]2C[C@@H](C(=O)O)[C@@H](c3cccc(OCCO)c3)N2C1=O | 0.505 (inactive)
CCCCN1CC=CC23O[C@@H]4/C=C\CCC(C)OC(=O)C4[C@H]2C(=O)N(C(C)CO)[C@@H]3C1=O (stereo not given in full) | 1.02 (inactive)
CC(=O)c1ccc(C(O)C2C=CC3C(=O)NC(=O)C3N2Nc2ccc(Cl)cc2Cl)cc1 (stereo not given) | 0.187 (inactive)
C[N+](C)(C)CCCC[C@@H]1NC(=O)[C@H]2C[C@@H](C(=O)NCCCCCNC(=O)CS)[C@@H](c3ccc(O)cc3)N2C1=O | 0.949 (inactive)
CN(C)CCCCNC(=O)[C@H]1C[C@H]2C(=O)N[C@@H](Cc3ccccc3)C(=O)N2[C@H]1c1cccc(OCCO)c1 | -0.0743 (inactive)
NC(=O)NCC#Cc1ccc2c(c1)[C@]1(C(=O)N2)[C@H](C(=O)Nc2nc3ccccc3s2)[C@H]2C(=O)O[C@H](c3ccccc3)[C@H](c3ccccc3)N2[C@@H]1c1ccc(OCCO)cc1 | -0.165 (inactive)
CC(C)CNC(=O)[C@@H]1c2ccccc2C(=O)N(Cc2ccccc2Cl)[C@H]1c1ccc(CO)cc1 | 0.0394 (inactive)
C=CCNC(=O)[C@H]1[C@@H]2C(=O)O[C@@H](c3ccccc3)[C@@H](c3ccccc3)N2[C@@H](c2ccc(O)cc2)[C@]12C(=O)Nc1ccc(C#CC3=CCCCC3)cc12 | 0.542 (inactive)
CN(C)C(=O)[C@]1(Cc2ccccc2CN=[N+]=[N-])N=C(c2ccc(OCCCO)cc2)O[C@@H]1c1ccccc1N=[N+]=[N-] | 0.854 (inactive)
COCCn1c(C(=O)N2CCCC2)cc2c1C[C@H]1CN(C(=O)c3ccccc3)[C@@](Cc3ccccc3)(C(=O)OC)[C@@H]21 | 1.06 (inactive)
CCCC[C@@H](O)C1=C(COC)Cn2c(=O)n(-c3ccccc3)c(=O)n2[C@H]1CO | -0.698 (inactive)
CN(C)C(=O)[C@]1(Cc2ccccc2)N=C(c2ccc(OCCCO)cc2)O[C@@H]1c1ccccc1 | 0.895 (inactive)
COc1ccc([Si](C)(C)[C@H]2[C@H](CCO)O[C@@]3(C(=O)N(Cc4ccc(N5CCOC5=O)cc4)c4ccccc43)[C@@H]2C)cc1 | 0.782 (inactive)
C=CCC(OC(C)=O)[C@@H]1[C@@H](N(Cc2cccc3ccccc23)C(=O)c2ccc(-c3ccccc3)cc2)c2cc(OCCCO)ccc2N1C(=O)c1ccc2ccccc2n1 (stereo not given in full) | -0.268 (inactive)
C=CC[C@@]1(C(=O)O)N=C(c2ccc(OCCCO)cc2)O[C@@H]1c1ccccc1CN=[N+]=[N-] | -0.207 (inactive)
